This excerpt belongs to a sample that is enriched for hits.
STK33 inh – blocks human STK33 kinase activity | Q9BYT3 | AID 2322 | 27,000 tested, 0.44% active | ADP-Glo luminescence, MBP substrate | inhibition, % at 12.5 µM; in the data active = inhibition above about 20%
Target sequence (Q9BYT3 whole entry, looked up): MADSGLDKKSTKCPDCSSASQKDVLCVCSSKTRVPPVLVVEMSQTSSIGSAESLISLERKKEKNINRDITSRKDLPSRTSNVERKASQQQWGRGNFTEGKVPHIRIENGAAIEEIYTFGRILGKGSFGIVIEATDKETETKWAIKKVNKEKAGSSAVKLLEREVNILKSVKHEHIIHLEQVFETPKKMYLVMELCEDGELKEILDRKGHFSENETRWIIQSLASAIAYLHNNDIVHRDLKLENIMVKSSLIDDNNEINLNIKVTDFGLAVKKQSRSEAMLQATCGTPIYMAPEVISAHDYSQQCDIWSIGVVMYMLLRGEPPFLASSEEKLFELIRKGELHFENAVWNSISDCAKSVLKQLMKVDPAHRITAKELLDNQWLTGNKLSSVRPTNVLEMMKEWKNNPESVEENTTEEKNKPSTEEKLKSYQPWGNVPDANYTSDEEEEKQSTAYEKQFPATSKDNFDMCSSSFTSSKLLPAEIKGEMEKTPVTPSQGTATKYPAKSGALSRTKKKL
NOMO-1 viab – STK33 inhibitor candidate reducing NOMO-1 cell viability; AID 2330; 37,000 tested, 7.5% active; inhibition, % (concentration not given with the values); NOMO-1 AML viability, CellTiter-Glo luminescence, 72 h; in the data active = inhibition above about 80%
p53 PUMA act – mutant p53 pathway reactivation. SW480 PUMA-promoter luciferase. activation, % at 9.98 µM. 28,000 tested, 1.5% active. AID 624151; in the data active = activation above about 52%
ID4 SMM – binds human ID4 protein on microarray. P47928. small molecule microarray, Flag-ID4 binding, fluorescence F/B. calls only. 31,000 tested, 1.2% active; call rule not given here;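 note: a binder raises fluorescence above local background on the spot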
Starred values were filed as active, the others as inactive.

Results for CS(=O)(=O)N(CC(=O)Nc1cc(C(F)(F)F)ccc1Cl)c1ccc(I)cc1 ?
STK33 inh: -2.0; NOMO-1 viab: 29.6; p53 PUMA act: -6.3; ID4 SMM: inactive

Results for C[C@H]1CN([C@@H](C)CO)C(=O)Cc2cc(NC(=O)c3ccncc3)ccc2O[C@@H]1CN(C)Cc1ccc(C(=O)Nc2ccccc2N)cc1 ?
NOMO-1 viab: 32.4

Results for O=C(CC1(O)C(=O)N(CCc2ccccc2)c2ccc(Cl)cc21)c1ccco1 (stereo unspecified) ?
STK33 inh: 2.2; NOMO-1 viab: 37.7; p53 PUMA act: 3.4; ID4 SMM: inactive

Results for COC(=O)C(Cc1c[nH]c2ccccc12)NC(=O)C(NC(=O)C(C)NC(=O)/C=C/C(=O)O)C(C)c1c[nH]c2ccccc12 (stereo unspecified) ?
STK33 inh: 153.9*; NOMO-1 viab: 7.0; ID4 SMM: inactive

Results for C[C@H]1CN([C@@H](C)CO)C(=O)c2cccc(NC(=O)Nc3ccc(F)cc3)c2O[C@@H]1CN(C)Cc1ccc(C(=O)O)cc1 ?
NOMO-1 viab: -9.1; p53 PUMA act: 4.5; ID4 SMM: inactive

How did Cc1noc(C)c1NC(=O)Nc1ccc2c(c1)C(=O)N([C@H](C)CO)C[C@H](C)[C@H](CN(C)Cc1ccc(C(=O)Nc3ccccc3N)cc1)O2 do in these assays?
NOMO-1 viab: 37.0

Results for Cc1ccc(NC(=O)COc2ccc(Cl)cc2Br)c([N+](=O)[O-])c1 ?
STK33 inh: 1.1; NOMO-1 viab: 22.3; p53 PUMA act: 14.1; ID4 SMM: inactive

How did CC1(C)NCCC12C(=O)N(Cc1ccccc1)c1ccccc12 (stereo unspecified) do in these assays?
NOMO-1 viab: 120.4*

How did C[C@@H]1CN([C@@H](C)CO)C(=O)c2cc(NC(=O)Nc3ccc4c(c3)OCO4)ccc2O[C@@H]1CN(C)S(=O)(=O)c1ccc(F)cc1 do in these assays?
NOMO-1 viab: 29.9; p53 PUMA act: -26.8; ID4 SMM: inactive

Results for C[C@@H]1CN([C@@H](C)CO)C(=O)c2cccc(NC(=O)Nc3ccc(F)cc3)c2O[C@H]1CN(C)Cc1ccc(C(=O)Nc2ccccc2N)cc1 ?
NOMO-1 viab: 125.1*

How did OC(c1cc(C(F)(F)F)nc2c(C(F)(F)F)cccc12)C1CCCCN1 (stereo unspecified) do in these assays?
STK33 inh: -1.5; NOMO-1 viab: 129.3*; p53 PUMA act: -2.7; ID4 SMM: inactive

How did COc1ccccc1-c1cc(=O)c2ccccc2o1 do in these assays?
STK33 inh: 4.8; NOMO-1 viab: 18.0; p53 PUMA act: 138.0*; ID4 SMM: inactive

How did C[C@H](CO)N1C[C@H](C)[C@H](CN(C)Cc2ccc(-c3ccccc3)cc2)Oc2ccc(NC(=O)C3CCCCC3)cc2C1=O do in these assays?
STK33 inh: -0.4; NOMO-1 viab: 64.3

What do the screens show for `C[C@H](CO)N1C[C@H](C)[C@@H](CN(C)C(=O)CN(C)C)Oc2ncc(C#CC(C)(C)O)cc2C1=O`?
p53 PUMA act: 11.9; ID4 SMM: inactive

How did O=C(CC1(O)C(=O)N(Cc2cccc3ccccc23)c2ccccc21)c1ccc(Br)s1 (stereo unspecified) do in these assays?
STK33 inh: -0.1; p53 PUMA act: -16.3; ID4 SMM: inactive

How did C[C@H](CO)N1C[C@H](C)[C@H](CN(C)S(=O)(=O)c2ccccc2)Oc2ccc(NC(=O)Nc3ccc(C(F)(F)F)cc3)cc2CC1=O do in these assays?
STK33 inh: 1.8; NOMO-1 viab: 127.7*

Results for CC(C)NC(=O)Nc1ccc2c(c1)C(=O)N([C@H](C)CO)C[C@@H](C)[C@H](CN(C)C(=O)CCCN(C)C)OCCCC[C@@H](C)O2 ?
p53 PUMA act: 7.8; ID4 SMM: inactive

Results for Cc1ccc(S(=O)(=O)N(C)C[C@@H]2Oc3ccc(NS(=O)(=O)c4cn(C)cn4)cc3C(=O)N([C@H](C)CO)C[C@H]2C)cc1 ?
STK33 inh: -0.8; NOMO-1 viab: 6.1

What do the screens show for `Cc1ccc2nc(Nc3nc(CSc4nnc(C)s4)cc(=O)[nH]3)nc(C)c2c1`?
STK33 inh: -0.1; NOMO-1 viab: 40.9; p53 PUMA act: 54.2*; ID4 SMM: inactive

How did COc1ccc(CN(C)C[C@@H]2Oc3ccc(NC(=O)CCCCCC(=O)Nc4ccccc4N)cc3CC(=O)N([C@@H](C)CO)C[C@@H]2C)cc1 do in these assays?
NOMO-1 viab: 126.8*

How did C[C@H](CO)N1C[C@H](C)[C@H](CN(C)C(=O)Nc2ccc(C(F)(F)F)cc2)Oc2ccc(NC(=O)Nc3cccc4ccccc34)cc2CC1=O do in these assays?
STK33 inh: 5.3; NOMO-1 viab: 45.8

What do the screens show for `Cc1ccc2oc(C(=O)Nc3sc4c(c3C(=O)NC3CCS(=O)(=O)C3)CCC4)c(C)c2c1` (stereo unspecified)?
STK33 inh: 4.5; NOMO-1 viab: 105.8*; p53 PUMA act: -9.7; ID4 SMM: inactive

How did CC(C)CC1CC(=O)NC(N)=N1 (stereo unspecified) do in these assays?
p53 PUMA act: -3.0; ID4 SMM: inactive

What do the screens show for `COc1ccc(CN(C)C[C@@H]2Oc3ccc(NC(=O)Cc4ccccc4)cc3CC(=O)N([C@H](C)CO)C[C@@H]2C)cc1`?
STK33 inh: 0.5; NOMO-1 viab: -4.1; p53 PUMA act: 1.1; ID4 SMM: inactive

What do the screens show for `CC(C)OC(=O)c1cn(Cc2c(F)cccc2F)c2sc(-c3ccc(NC(=O)C(C)C)cc3)c(CN(C)Cc3ccccc3)c2c1=O`?
p53 PUMA act: -51.1; ID4 SMM: active

How did COc1ccc(NC(=O)Nc2cccc3c2O[C@H](CN(C)Cc2ccc(C(F)(F)F)cc2)[C@@H](C)CN([C@H](C)CO)C3=O)cc1 do in these assays?
NOMO-1 viab: 106.2*

How did O=C(CC1(O)C(=O)N(Cc2ccccc2)c2ccc(Cl)cc21)c1ccncc1 (stereo unspecified) do in these assays?
STK33 inh: -0.6; NOMO-1 viab: 117.1*; p53 PUMA act: -4.4; ID4 SMM: inactive

Results for N#Cc1ccc(Oc2ccc(C(=O)OCc3cccc(C(=O)c4ccccc4)c3)cc2)cc1C#N ?
STK33 inh: 3.7; NOMO-1 viab: 14.6; p53 PUMA act: 8.1; ID4 SMM: inactive

How did C[C@@H]1CN([C@@H](C)CO)C(=O)c2cccc(NS(=O)(=O)c3ccc(Cl)cc3)c2O[C@@H]1CN(C)C(=O)Nc1ccc(C(F)(F)F)cc1 do in these assays?
NOMO-1 viab: 121.1*; p53 PUMA act: -31.8; ID4 SMM: inactive

How did C[C@@H]1CN([C@@H](C)CO)C(=O)c2cc(NC(=O)Nc3ccc4c(c3)OCO4)ccc2O[C@H]1CN(C)Cc1ccc(C(=O)Nc2ccccc2N)cc1 do in these assays?
NOMO-1 viab: 58.1

How did COc1ccc(NC(=O)Nc2ccc3c(c2)C(=O)N([C@H](C)CO)C[C@@H](C)[C@@H](CN(C)Cc2ccc(-c4ccccc4)cc2)O3)cc1 do in these assays?
NOMO-1 viab: 93.7*

Results for C[C@H](CO)N1C[C@H](C)[C@H](CN(C)Cc2ccc(Oc3ccccc3)cc2)Oc2ccc(NC(=O)Nc3ccc(C(F)(F)F)cc3)cc2C1=O ?
STK33 inh: 1.7; NOMO-1 viab: 113.9*

Results for O=C1O[C@H](c2ccccc2)[C@H](c2ccccc2)N2[C@H]1[C@@H](C(=O)N1CCCCCCC1)[C@]1(C(=O)Nc3ccc(C#CC4(O)CCCCCC4)cc31)[C@H]2c1ccc(OCCO)cc1 ?
STK33 inh: 18.5

Results for C=C1C(=O)O[C@H]2C3=C(C)CCC[C@]3(C)C(=O)C[C@@H]12 ?
STK33 inh: 1.4; NOMO-1 viab: 121.4*

Results for COc1ccc(Cl)cc1NC(=O)CN(c1ccc(Br)c(C)c1)S(C)(=O)=O ?
STK33 inh: 0.2; NOMO-1 viab: -14.1; p53 PUMA act: -0.1; ID4 SMM: inactive

Results for COc1ccc(NC(=O)CSc2cc(C)c3cccc(C)c3n2)cc1 ?
STK33 inh: 1.2; NOMO-1 viab: 105.2*; p53 PUMA act: -60.3; ID4 SMM: inactive
